Here are results for 16 compounds from PubChem BioAssay (NCI).

SMILES strings stand for the structures. The panel holds about 83,000 compounds, 20% with a hit somewhere; the sample as a whole holds those more often.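 Compound tested at a single concentration for 48 hours in 96-well plates; a percent growth value below 10 was scored as active.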 A number with no mark means an inactive call. The source made the active and inactive calls.

Test systems include T-47D breast; BT-549 breast; MDA-MB-435 melanoma; SW-620 colon; MCF7 breast; HCT-116 colon; HCC-2998 colon; KM12 colon.
Experiment in all cases: NCI-60 one-dose screen, 48 h (100 = growth as untreated, 0 = no growth, -100 = all killed)
Common to all, as to settings: 10 µM unless noted

As for `Cc1nccc2c3ccc(OCc4cn(-c5ccc(Cl)cc5)nn4)cc3n(CCCc3ccccc3)c12`, the growth is 74.7% with T-47D breast; 31.8% with BT-549 breast; 27.8% in the test with MDA-MB-435 melanoma; 12.9% with SW-620 colon; 20.2% in the test with MCF7 breast; 31.7% with HCT-116 colon. The growth is 70.9% in the test on HCC-2998 colon and 35.2% in the test with KM12 colon.

As for `NC(=S)N/N=C(\c1ccc(Cl)cc1)C1CC1`, the growth was 30.6% in the test on T-47D breast; 114% with BT-549 breast; 93.8% in the test with MDA-MB-435 melanoma; 72% in the test on SW-620 colon; 18.5% with MCF7 breast; 3.65% (active) in the test with HCT-116 colon. In addition, the growth with HCC-2998 colon was 102%; in the test with KM12 colon, 100%.

Take `Cc1c2c(cc[n+]1Cc1ccc(F)cc1)c1ccc(OCc3cccc(F)c3)cc1n2Cc1cccc(F)c1`: the growth with T-47D breast was -75.8% (active); with BT-549 breast, -88.3% (active); with MDA-MB-435 melanoma, -91.8% (active); with SW-620 colon, -87.6% (active); in the test on MCF7 breast it was -76.7% (active); with HCT-116 colon, -92.1% (active). Further, the results for the growth with HCC-2998 colon and in the test on KM12 colon were -92.5% (active) and -98.8% (active), respectively.

For `CS(=O)(=O)c1ccc(-c2cc3c(oc2=O)-c2ccccc2OC3O)cc1` (stereo not drawn), the growth is 90.4% in the test on T-47D breast; 107% with BT-549 breast; 111% in the test with MDA-MB-435 melanoma; 97.8% in the test on SW-620 colon; 84.8% in the test with MCF7 breast; 95.9% with HCT-116 colon. The results for the growth in the test on HCC-2998 colon and in the test on KM12 colon were 97.5% and 95.1%, respectively.

In the case of `Cc1ccc(C(c2c(O)c3cc(Br)ccc3[nH]c2=O)c2c(O)c3cc(Br)ccc3[nH]c2=O)cc1`, the growth in the test on T-47D breast was 71.6%; with BT-549 breast, 87.4%; in the test on MDA-MB-435 melanoma it was 86.3%; in the test on SW-620 colon, 102%; in the test on MCF7 breast, 80.2%; in the test on HCT-116 colon, 82.4%. Further, the growth with HCC-2998 colon was 94.4%; in the test with KM12 colon it was 88.2%.

Consider `CCOC(=O)c1c(SC)nn(-c2cc(=O)[nH]c3ccc(Br)cc23)c1N`, for which the growth in the test on T-47D breast was 92.9%; with BT-549 breast it was 116%; in the test with MDA-MB-435 melanoma it was 107%; in the test on SW-620 colon it was 94.2%; in the test on MCF7 breast it was 93.4%; in the test with HCT-116 colon it was 89.5%. The results for the growth in the test with HCC-2998 colon and in the test on KM12 colon were 102% and 99%, respectively.

Take `Cn1c2c(Cl)c(Cl)ccc2c2cc(N)[nH]c(=O)c21`: the growth in the test on T-47D breast was 79.7%; with BT-549 breast it was 64.2%; in the test on MDA-MB-435 melanoma it was 107%; in the test with SW-620 colon it was 77.8%; with MCF7 breast, 72.4%; in the test on HCT-116 colon, 83.1%. Further, the figures for the growth in the test with HCC-2998 colon and in the test on KM12 colon were 85% and 94.2%, respectively.

For the compound `COc1cc2nc(-c3ccc(-c4nn[nH]n4)cc3)[nH]c(=O)c2cc1OC`, the growth was 102% with T-47D breast; 251% in the test with BT-549 breast; 105% in the test on MDA-MB-435 melanoma; 107% in the test on SW-620 colon; 98.9% in the test with MCF7 breast; 104% in the test on HCT-116 colon. Further, the growth with HCC-2998 colon was 114%; in the test with KM12 colon, 126%.

`COc1cc(C(=O)c2cnc(-c3ccc4cc[nH]c4c3)[nH]2)cc(OC)c1OC`: the growth was 59% with T-47D breast; 42.9% with BT-549 breast; -28.4% (active) with MDA-MB-435 melanoma; 19.2% with SW-620 colon; 11.3% in the test on MCF7 breast; -6.9% (active) in the test with HCT-116 colon. For the same compound, the results for the growth with HCC-2998 colon and with KM12 colon were 6.12% (active) and -9.92% (active), respectively.

For the compound `CCc1nc(C)cn1C(=O)OCc1nc2nc(Cl)nc(N3CCOCC3)c2[nH]1`, the growth with T-47D breast was -47.9% (active); in the test with BT-549 breast, -18.8% (active); in the test on MDA-MB-435 melanoma, -73.6% (active); in the test with SW-620 colon it was -47.9% (active); with MCF7 breast it was -22.4% (active); with HCT-116 colon, -71.5% (active). In addition, the growth in the test with HCC-2998 colon is 26.5%; with KM12 colon, 20.8%.

`COc1ccc(/C=C2\COc3ccc(-c4ccccc4)cc3C2=O)cc1O`: the growth in the test with T-47D breast is 6.79% (active); in the test on BT-549 breast, 2.18% (active); with MDA-MB-435 melanoma, 5.12% (active); in the test on SW-620 colon it was 6.95% (active); in the test with MCF7 breast it was 0.878% (active); in the test on HCT-116 colon it was -5.06% (active). Also, the growth is 43.1% with HCC-2998 colon and 2.07% (active) in the test on KM12 colon.

Consider `COc1ccc(-c2nc(N=Nc3c(O)[nH]c4ccccc34)nc(N3CCOCC3)c2C#N)cc1`, for which the growth is 65.4% in the test with T-47D breast; 62.8% in the test on BT-549 breast; 79.1% in the test on MDA-MB-435 melanoma; 66.8% in the test with SW-620 colon; 60.6% with MCF7 breast; 29.7% in the test on HCT-116 colon. Also, the growth in the test on HCC-2998 colon is 95%; with KM12 colon, 73.4%.

With `C=CCn1c(SCC(=O)Nc2ccc(C(=O)/C=C/c3cc(OC)c(OC)c(OC)c3)cc2)nnc1-c1cc(OC)c(OC)c(OC)c1`, the growth was 60.7% in the test with T-47D breast; 52.3% in the test with BT-549 breast; 3.79% (active) with MDA-MB-435 melanoma; -9.49% (active) in the test on SW-620 colon; 7.87% (active) in the test on MCF7 breast; -70.9% (active) with HCT-116 colon. Besides, the growth in the test with HCC-2998 colon is 20.2%; in the test on KM12 colon it was 1.11% (active).

As to `CCC(=O)c1ccc(O)c(OC)c1`, the growth in the test with T-47D breast is 109%; with BT-549 breast, 114%; with MDA-MB-435 melanoma, 114%; in the test with SW-620 colon it was 101%; with MCF7 breast, 108%; with HCT-116 colon, 91.2%. Besides, the values for the growth with HCC-2998 colon and in the test with KM12 colon were 101% and 113%, respectively.

Take `COc1ccc(/C=C/C(=O)c2ccc(OC)c(OC)c2)cc1O`: the growth was 75.7% in the test with T-47D breast; 85.2% in the test with BT-549 breast; 75% in the test with MDA-MB-435 melanoma; 17.1% in the test with SW-620 colon; 51.6% in the test on MCF7 breast; 20.3% in the test with HCT-116 colon. Besides, the growth in the test on HCC-2998 colon is 102%; in the test with KM12 colon, 70.6%.

In the case of `OC1(c2ccc(Cl)c(C(F)(F)F)c2)CCN(CCCC(c2ccc(F)cc2)c2ccc(F)cc2)CC1`, the growth in the test with T-47D breast was -62.1% (active); with BT-549 breast it was -92.8% (active); with MDA-MB-435 melanoma, -91.6% (active); in the test with SW-620 colon it was -100% (active); in the test with MCF7 breast, -90.3% (active); in the test with HCT-116 colon, -92.3% (active). Also, the growth in the test on HCC-2998 colon was -97.2% (active); with KM12 colon it was -99.2% (active).
